In all, about 190,000 compounds went through this assay and about 930 (0.49%) were called active.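 Rule for the calls: active = z-score of insulin promoter reporter brightness in nuclei below -3 at 5 µM, with at least 500 cells counted; inconclusive = wells with under 500 cells, flagged as toxic or sparse; inactive = the rest.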 Some of the results follow. Measured potencies and affinities stand elsewhere.

The assay is described as follows: insulin promoter down-regulators in MIN6 cells, imaging, high-content screening, mouse beta cells (AID 1628). The settings on record: MIN6 insulin promoter GFP reporter, at 5 µM, stronger effect = lower value.
For the compound `CC1=C/C(=C\C=C(C#N)C#N)N(C)c2ccccc21`, the z-score was 4.05 (inactive).
On to `CN1CC=C2C(C#N)=C(N)C(C#N)(C#N)C(Cc3ccccc3)C2C1` (stereo not given), for which the z-score is 3.5 (inactive).
Consider `COc1cc2c3nnc(-c4ccc(F)cc4)c-3cn(Cc3ccccc3)c2cc1OC`, for which the z-score was 3.81 (inactive).
Turning to `O=C(Nc1ccccc1)Nc1ccc(-n2ccc(C(F)(F)F)n2)cc1`, the z-score was -3.4 (active).
On to `CC1CCN(S(=O)(=O)c2ccc(NC(=O)N3c4ccccc4Sc4ccccc43)cc2)CC1`, for which the z-score was -3.77 (active).
Take `CCOC(=O)/C(C#N)=C/C=C1\C=Cc2ccccc2N1CC`: the z-score was 4.84 (inactive).
Next, `COc1cccc(/C=N/NC(=O)CCn2cnc3ccccc32)c1`: 3.74 (inactive).
Take `COc1ccc(NC(=O)CCN2CCCC(C)C2)cc1` (stereo not given): the z-score was 1 (inactive).
Take `CN(C)S(=O)(=O)c1cc(C(=O)NCC2CCCO2)c(Cl)cc1Cl` (stereo not given): the z-score was -4.71 (active).
With `COc1ccccc1N1C(=O)CC(Sc2n[nH]c(-c3cccc(C)c3)n2)C1=O` (stereo not given), the z-score was -5.2 (active).
Next, `CCOC(=O)CC1C(=O)NCCN1c1nc2c(C)cccn2c(=O)c1/C=C1\SC(=S)N(CC(C)C)C1=O` (stereo not given): 16.9 (inactive).
Turning to `CCCCN1C(=O)/C(=C/C=C2\SCCN2C)SC1=S`, the z-score was 13.8 (inactive).
The value for `CC1(C)Cc2c(c(N3CCOCC3)nc3sc4c(NCc5ccco5)nnnc4c23)CS1` was -6.38 (active); that for `CCOC(=O)c1c(NC(=O)c2ccccc2)sc2c1CCc1ccccc1-2` was -5.18 (active).
In the case of `CS(=O)(=O)ON=C1CCN(S(=O)(=O)c2ccccc2)CC1`, the z-score was 3.51 (inactive).
The value for `CC(=O)c1cc(NC(=O)c2ccc(Cl)cc2)c(=O)oc1/C=C/N(C)C` was 3.13 (inactive); that for `O=C(Nc1ccc(-c2csc(Nc3cccc(C(F)(F)F)c3)n2)cc1)c1cccc(C(F)(F)F)c1` was -4.02 (active); that for `NC(=O)c1c[nH]c2ccccc12` was -0.45 (inactive).
As for `NCC12CC3CC(C1)CC(CN)(C3)C2`, the z-score was 3.09 (inactive).
As for `O=C(NC(Nc1nc2ccc([N+](=O)[O-])cc2s1)(C(F)(F)F)C(F)(F)F)c1cccnc1`, the z-score is -3.96 (active).
The value for `O=C(CSc1ccccn1)Nc1cccc2ccccc12` was 2.55 (inactive); that for `Cc1nn(C)c(C)c1S(=O)(=O)N(CC(=O)Nc1nccs1)c1ccc(C(C)C)cc1` was 3.98 (inactive); that for `CC(=O)Nc1sc2c(c1CN1CCN(c3ccccn3)CC1)CCCC2` was -1.66 (inactive).
As to `FC(F)C(F)(F)C1=CC(c2ccccc2)=NCCN1`, the z-score was -3.16 (active).
`O=[N+]([O-])c1ccc(-c2ccc(/C=N/Nc3nc(N4CCCCC4)nc(N4CCCCC4)n3)o2)cc1`: the z-score is 5.14 (inactive).
With `CCCn1c(SCC(=O)NC2CCCCC2)nnc1-c1ccncc1`, the z-score was 3.06 (inactive).
In the case of `CCOc1ccc2[nH]c(=O)c(CN(Cc3ccco3)C(CC)c3nnnn3Cc3ccccc3)cc2c1` (stereo not given), the z-score was -2.78 (inactive).
For `CC1CC(C)CN(C(=O)c2cccc3c2-c2ccccc2C3=O)C1` (stereo not given), the z-score is 3.97 (inactive).
Turning to `O=C(CCl)Nc1cccc2ncccc12`, the z-score was 4.01 (inactive).
Next, `Cc1cccc2sc(NNC(=O)c3ccc4c(c3)OCCO4)nc12`: 3.4 (inactive).
Take `O=C(CCNS(=O)(=O)c1ccc(Cl)cc1)NCc1cccs1`: the z-score is 1.64 (inactive).
Next, `O=C1S/C(=C\c2ccc(N3CCOCC3)o2)C(=O)N1Cc1c(F)cccc1Cl`: 14.9 (inactive).
Regarding `Cc1nc2[nH]c(=O)c3c(n2n1)NC1=C(C(=O)CC(C)(C)C1)C3c1ccccc1` (stereo not given), the z-score was -4.42 (active).
As for `Cc1noc(C)c1S(=O)(=O)N1CCC(C(=O)N2CCN(C3CCCC3)CC2)CC1`, the z-score is 3.05 (inactive).
Consider `O=C(CSc1ccc2ccccc2c1)NCCc1ccc(O)c(O)c1`, for which the z-score was -3.3 (active).
On to `COc1ccc(NC(=O)/C(C#N)=C\c2ccc(N3CCOCC3)o2)cc1`, for which the z-score is 3.17 (inactive).
Consider `COc1cccc(-c2cc3nc4c(c(N5CCC6(CC5)OCCO6)n3n2)CCC4)c1`, for which the z-score is -3.88 (active).
The value for `COc1ccc(C(=O)N(CN2CCCC2=O)c2ccc(C)cc2)cc1` was 3.42 (inactive).
Next, `CCCCN(CC(=O)NCc1ccc(Cl)cc1)S(=O)(=O)c1ccc2c(c1)OCCO2`: -4.37 (active).
For the compound `CCOC(=O)c1ccc(Nc2ccc(-c3ccc(OC)c(OC)c3)nn2)cc1`, the z-score is -3.46 (active).
With `Cc1ccc(-c2cn3cccnc3n2)cc1`, the z-score was 2.84 (inactive).
As for `COc1cccc(NC(=O)CSc2nncn2N)c1`, the z-score is 0.29 (inactive).
Take `COc1cc(C(Nc2ccc3c(c2)OCO3)C(=O)NC2CCCCC2)cc(OC)c1OC` (stereo not given): the z-score is -3.78 (active).
Consider `COc1cc(/C=N/NC(=S)Nc2cccc(Cl)c2C)ccc1OCC(=O)N1CC(C)OC(C)C1` (stereo not given), for which the z-score was -3.25 (active).
On to `CC(=O)c1c(C)[nH]c(-c2ccccc2)nc1=S`, for which the z-score is 5.61 (inactive).
The value for `CCCS(=O)(=O)N1CCN(Cc2ccccc2[N+](=O)[O-])CC1` was -3.06 (active).
Turning to `CC(=O)C(=Cc1cn(-c2ccccc2)nc1-c1ccccc1)C(C)=O`, the z-score is 3.2 (inactive).
Next, `CSc1ccccc1C(=O)NC1CCCC1`: -5.87 (active); `CCCCN(C)CC(O)Cn1cc(/C=C/C(=O)c2cccs2)c2ccccc21` (stereo not given): 4.79 (inactive); `O=C(CSc1ncn[nH]1)NCc1ccccc1`: 5.42 (inactive).
Turning to `Cc1ccc(NC(=O)CCl)c(C)c1`, the z-score is 3.51 (inactive).
Consider `O=c1c2ccccc2c(C=Nc2ccccc2O)c(O)n1-c1nccs1`, for which the z-score was 4.35 (inactive).
Take `C/C=C/c1ccc(OCCCN2C(=O)NC(C)(C)C2=O)c(OC)c1`: the z-score is -0.86 (inactive).
`CCOc1ccccc1N1CC(O)=C(c2nc3ccccc3s2)C1=N`: the z-score is -3.91 (active).
Next, `Cc1noc(C)c1COC(=O)c1ccc(S(=O)(=O)NCc2ccco2)cc1`: -4.22 (active); `COC(=O)c1cc(-c2c(C)oc3cc(O)ccc3c2=O)c(C)o1`: 0.55 (inactive).
Regarding `COc1cccc(OCCOc2cccc(/C=N/n3cnnc3)c2)c1`, the z-score is -5.3 (active).
As for `COc1cc(C(c2sc3nc(C)nn3c2O)N2CC(C)CC(C)C2)cc(OC)c1OC` (stereo not given), the z-score is 0.98 (inactive).
Take `CCOC(=O)c1sc2nc(CSc3ccccc3Cl)[nH]c(=O)c2c1C`: the z-score is 1.87 (inactive).
On to `N=c1c2c(n(Cc3ccc(F)cc3)c3c1CCC3)CCC2`, for which the z-score was -5.9 (active).
Regarding `CN(C)C(=S)N=Nc1[nH]c2ccccc2c1O`, the z-score was -5.59 (active).
The value for `COc1ccc2c(OC)c3ccoc3nc2c1OC` was -0.53 (inactive).
Consider `Cc1nc2ccc(S(=O)(=O)NC(C(=O)N3CCC(C)CC3)C(C)C)cc2s1` (stereo not given), for which the z-score was -4.34 (active).
Next, `O=C(CC(=O)Nc1ccccn1)Nc1ccccn1`: -0.03 (inactive); `O=C(NCc1cccnc1)c1ccc(CN2CCc3ccccc3C2)cc1`: 0.66 (inactive).
With `Cc1cc(=O)oc2cc(OC(=O)c3ccccc3)ccc12`, the z-score was -0.09 (inactive).
As for `CN(C)/C=N/c1sc2c(c1C#N)CCC2`, the z-score was -0.51 (inactive).
The value for `NS(=O)(=O)c1ccc(NC(=S)NCc2ccccc2)cc1` was -4.47 (active); that for `Cc1ccccc1CN(c1ccc(C(=O)NCC2CCCO2)cc1)S(C)(=O)=O` (stereo not given) was -4.88 (active).
With `Cc1cc(/C=C2\SC(=S)NC2=O)c(C)n1-c1ccc(O)cc1`, the z-score was 3.66 (inactive).
Regarding `Cc1nn(C)cc1CNC(=O)c1cc2n(n1)C(C(F)(F)F)CC(c1cccs1)N2` (stereo not given), the z-score is -3.69 (active).
The value for `Cc1ccc(C2CC(=O)NC(SCc3ccccc3)=C2C#N)o1` (stereo not given) was 3.43 (inactive); that for `CCCCn1c(SCC(=O)O)nc2ccccc21` was 3.5 (inactive); that for `CCCNC(=O)c1cc(OC)c(OC)cc1[N+](=O)[O-]` was -4.31 (active).
Next, `CC1(C)Cc2c(C#N)c(SCC(=O)c3ccccc3)nc(N3CCOCC3)c2CS1`: -3.04 (active).
Regarding `C=CCNC(=O)/C(=C\c1ccc(Br)cc1)NC(=O)c1ccccc1OC`, the z-score was 3.42 (inactive).
With `O=C(CSc1nc(Cc2ccccc2)nc2ccccc12)Nc1nc2c(s1)CCCC2`, the z-score is -3.54 (active).
Consider `O=C1Nc2ccc(NS(=O)(=O)c3cccs3)c3cccc1c23`, for which the z-score was 1.61 (inactive).
Take `CCC(=O)c1cc(F)c(N2CCN(S(=O)(=O)c3ccc(C)cc3)CC2)cc1C`: the z-score is -4.01 (active).
Consider `CCc1nnc(NC(=O)CCC(=O)NCc2ccccc2OC)s1`, for which the z-score is 4.05 (inactive).
For `c1ccc(CNc2cnccn2)cc1`, the z-score is 1.28 (inactive).
Regarding `COc1ccc(CCNc2oc(COc3ccccc3Cl)nc2C#N)cc1OC`, the z-score is -3.1 (active).
In the case of `CN(C)c1ccc(/C=N/NC(=O)CN(c2ccccc2Cl)S(C)(=O)=O)cc1Br`, the z-score was 3.57 (inactive).
The value for `O=C(NCCN1CCN(Cc2ccc([N+](=O)[O-])cc2)CC1)C(=O)Nc1ccccc1` was -3.53 (active); that for `O=S(=O)([O-])CCC[n+]1c(/C=C\Nc2ccccc2)oc2ccc(-c3ccccc3)cc21` was 3.19 (inactive).
Take `CC(C)NC(=O)N1CCN(c2ccncc2S(=O)(=O)N2CCOCC2)CC1`: the z-score was 5.83 (inactive).
Turning to `C=CCNC(=O)C1CC2Cn3c(nc4cc5ccccc5cc43)C2N1C` (stereo not given), the z-score is 4.44 (inactive).
As to `O=C(NCCN1CCCC1)C1(S(=O)(=O)c2ccc(Cl)cc2)CC1`, the z-score is 3.06 (inactive).
For the compound `CCOc1ccc2c(c1)C(C)=CC(C)(C)N2S(=O)(=O)c1ccc(C)cc1`, the z-score is -3.31 (active).
In the case of `CCN(CC)c1ccc2cc(/C(N)=N/NC(=O)c3cccs3)c(=O)oc2c1`, the z-score is 7.11 (inactive).
With `Cn1cc(C(N)=O)c2ccccc21`, the z-score is 0.12 (inactive).
As to `O=C(CSc1nc2[nH]ncc2c(=O)n1-c1ccccc1)NCCc1ccccc1`, the z-score is 2.5 (inactive).
For `COc1cc(OC)c(OC)cc1/C=C1\Oc2cc(OS(C)(=O)=O)ccc2C1=O`, the z-score is 5.02 (inactive).
On to `CCn1cc(C(=O)O)c(=O)c2cnc(N3CCN(C(=S)Nc4ccc(F)cc4)CC3)nc21`, for which the z-score was -3.18 (active).
As for `CCOc1ccccc1-c1c2cc(O)c(=O)cc-2oc2cc(O)c(O)cc12`, the z-score was 8.08 (inactive).

The record behind these values is PubChem BioAssay AID1628 (Sanford-Burnham Center for Chemical Genomics, 2009).
